± gives the standard deviation of the averaged measurements.
Each compound was assayed on SUM149 (assay: percent difference in area under dose-response curve of relative cell number, RPMI vs HPLM; higher = drug relatively more effective in HPLM than RPMI (negative = less effective in HPLM)). Details: treatment time: 72 h; dose range: 10-point, 1 nM to 20 µM; media compared: RPMI vs HPLM.
`CN(Cc1cnc2nc(N)nc(N)c2n1)c1ccc(C(=O)N[C@@H](CCC(=O)O)C(=O)O)cc1` [Methotrexate] was tested, and the “percent difference in area under dose-response curve” value (from here on “percent difference in area”) was -7.17%. For `Cc1cc(Nc2nc(N[C@@H](C)c3ncc(F)cn3)ncc2Cl)[nH]n1`, the “percent difference in area” value was -7.89%. For `Cc1cc(NC(=O)c2cccc(NC(=O)/C=C/CN(C)C)c2)ccc1Nc1nccc(-c2cccnc2)n1`, the “percent difference in area” value was 7.32%. In the case of `CN1CCN(c2nc(C3=C(c4c[nH]c5ccccc45)C(=O)NC3=O)c3ccccc3n2)CC1` [Sotrastaurin], the “percent difference in area” value is reported as 9.13%. For `CC(C)[C@H](C(=O)Nc1ccc(C(=O)NO)cc1)c1ccccc1`, the “percent difference in area” value was -15.2%. `Oc1ccc(/C=C/c2cc(O)cc(O)c2)cc1` [Resveratrol] was tested, and the “percent difference in area” value was -1.11%. With `Cn1cc(-c2ccc3c(c2)CCN3C(=O)Cc2cccc(C(F)(F)F)c2)c2c(N)ncnc21` the “percent difference in area” value was 4.03%. With `CC/C(=C(\c1ccccc1)c1ccc(OCCN(C)C)cc1)c1ccccc1` [Tamoxifen_Citrate] the “percent difference in area” value was -4.18%. For `CCC(C)SSc1ncc[nH]1` (centres undefined), the “percent difference in area” value was 3.05%. With `Cc1ccc(Nc2nccc(N(C)c3ccc4c(C)n(C)nc4c3)n2)cc1S(N)(=O)=O` [Pazopanib] the “percent difference in area” value was 5.29%. For `O=C(NCC1(c2nc(-c3ccccc3)cs2)CCOCC1)c1cccc(-c2noc(C(F)(F)F)n2)c1`, the “percent difference in area” value was 0.481%. In the case of `CO[C@H]1C[C@@H]2CC[C@@H](C)[C@@](O)(O2)C(=O)C(=O)N2CCCC[C@H]2C(=O)O[C@H]([C@H](C)C[C@@H]2CC[C@@H](OP(C)(C)=O)[C@H](OC)C2)CC(=O)[C@H](C)/C=C(\C)[C@@H](O)[C@@H](OC)C(=O)[C@H](C)C[C@H](C)/C=C/C=C/C=C/1C` [Deforolimus], the “percent difference in area” value is reported as 2.18%. In the case of `CO[C@H]1/C=C\C=C(/C)C(=O)NC2=CC(=O)C(NCCN(C)C)=C(C[C@@H](C)C[C@H](OC)[C@H](O)[C@@H](C)/C=C(\C)[C@@H]1OC(N)=O)C2=O`, the “percent difference in area” value is reported as -30.8%. For `O=C1c2c(O)ccc(O)c2C(=O)c2c(NCCNCCO)ccc(NCCNCCO)c21` [Mitoxantrone_HCl], the “percent difference in area” value was -32.7%. `CC(=O)O[C@@]12CO[C@@H]1C[C@H](O)[C@@]1(C)C(=O)[C@H](O)C3=C(C)[C@@H](OC(=O)[C@H](O)[C@@H](NC(=O)OC(C)(C)C)c4ccccc4)C[C@@](O)([C@@H](OC(=O)c4ccccc4)[C@H]21)C3(C)C` [Docetaxel] was tested, and the “percent difference in area” value was -42.7%. `CCNC(=O)c1noc(-c2cc(Cl)c(O)cc2O)c1-c1ccc(OC)cc1` was tested, and the “percent difference in area” value was -12.2%. `Cc1ccc(-c2cc(C(F)(F)F)nn2-c2ccc(S(N)(=O)=O)cc2)cc1` [Celecoxib] was tested, and the “percent difference in area” value was 1.54 ± 3%. `CCCCCCNC(=O)n1cc(F)c(=O)[nH]c1=O` [Carmofur] was tested, and the “percent difference in area” value was -3.39%. For `O=C(/C=C/c1ccc2ccccc2n1)c1ccncc1`, the “percent difference in area” value was 7.96%. With `Nc1nc(Nc2ccc(S(N)(=O)=O)cc2)nn1C(=O)c1c(F)cccc1F` the “percent difference in area” value was -1.01%. With `CN[C@H]1CN(c2ccc3c(=O)c(C(=O)O)cn(-c4nccs4)c3n2)C[C@@H]1OC` [Voreloxin] the “percent difference in area” value was -18%. In the case of `CS(=O)(=O)N1CCN(Cc2cc3nc(-c4cccc5[nH]ncc45)nc(N4CCOCC4)c3s2)CC1`, the “percent difference in area” value is reported as -4.07%. In the case of `FC(F)c1nc2ccccc2n1-c1nc(N2CCOCC2)nc(N2CCOCC2)n1`, the “percent difference in area” value is reported as 1.79%. `CCc1c2c(nc3ccc(OC(=O)N4CCC(N5CCCCC5)CC4)cc13)-c1cc3c(c(=O)n1C2)COC(=O)[C@]3(O)CC` [Irinotecan] was tested, and the “percent difference in area” value was -12.2%. With `Cc1ccc([N+](=O)[O-])cc1S(=O)(=O)N(C)/N=C/c1cnc2ccc(Br)cn12` the “percent difference in area” value was -9.04%. For `CCN(CC)CCNC(=O)c1c(C)[nH]c(/C=C2\C(=O)Nc3ccc(F)cc32)c1C` [Sunitinib_Malate], the “percent difference in area” value was 3.02%. In the case of `CS(=O)(=O)c1cccc(CNc2nc(Nc3ccc4c(c3)CCC(=O)N4)ncc2C(F)(F)F)c1`, the “percent difference in area” value is reported as -3.53%. `Cc1ccc(NC(=O)c2ccc(CN3CCN(C)CC3)cc2)cc1Nc1nccc(-c2cccnc2)n1` [Imatinib_Mesylate] was tested, and the “percent difference in area” value was -3.71%. With `C=CC(=O)Nc1cccc(Oc2nc(Nc3ccc(N4CCN(C)CC4)cc3OC)ncc2Cl)c1` the “percent difference in area” value was 3.23%. With `CC(C)(C)c1cc(C(=O)C(C#N)=NNc2cccc(Cl)c2)no1` the “percent difference in area” value was -6.64%. In the case of `CCc1nc(N)nc(N)c1-c1ccc(Cl)cc1` [Pyrimethamine], the “percent difference in area” value is reported as 33.6%. In the case of `COc1c(C)c2c(c(O)c1C/C=C(\C)CCC(=O)OCCN1CCOCC1)C(=O)OC2` [Mycophenolate_mofetil], the “percent difference in area” value is reported as -4.5%. With `Cn1cnc([N+](=O)[O-])c1Sc1ncnc2[nH]cnc12` [Azathioprine] the “percent difference in area” value was -50.6%. For `O=C(O)c1ccc2cc(-c3ccc(O)c(C45CC6CC(CC(C6)C4)C5)c3)ccc2c1`, the “percent difference in area” value was -15%.

From the supplement of paper PMC11383364
